Test results: PubChem BioAssay AID504321 (NMMLSC, 2011)
The source made the active and inactive calls.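 The calls were made as follows: active = GFP response vs DMSO above 150% with enough events counted; inconclusive = fewer than 70 events counted for a yeast strain; inactive = the rest.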

experiment: yeast MEP2-GFP fusion level changes, TOR pathway – flow cytometry, third cherry pick, S. cerevisiae, confirmation (AID 504321);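 also: median per-cell GFP fluorescence by flow cytometry across all yeast cells; ratio of sample to DMSO median GFP so 100% equals the DMSO level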; conditions: S. cerevisiae MEP2-GFP strain, 3 h, at 10 µM, hits give high values

GFP response vs DMSO, inactive:
CSc1ccccc1OCc1cc(C(=O)N2CCN(C)C(c3ccccc3)C2)no1 (centres undefined) 103%
CS(=O)(=O)Oc1ccc(Br)c2cccnc12 110%
CC(=O)Nn1cnc2c(c1=O)C1(CCCCC1)Cc1ccccc1-2 114%
CCN(CC)C(=O)Oc1cc(=O)n(C)c2ccccc12 112%
CCc1sc(C(=O)Nc2nc(-c3ccccn3)cs2)cc1C 114%
COCC(C)NC(=O)CCS(=O)(=O)c1nc(-c2ccc(OC)cc2)cc(C(F)(F)F)n1 (centres undefined) 112%
Cc1ccc(C(=O)Nc2nc(-c3ccccn3)cs2)o1 103%
Cc1ccc(NC(=O)O/N=C2\CCCCC2c2ccc([N+](=O)[O-])cc2[N+](=O)[O-])cc1 (centres undefined) 105%
Cc1ccc(Nc2cc(=O)[nH]c(=O)[nH]2)cc1C 114%
CC(=O)C(Cl)C(=O)Nc1ccccc1 (centres undefined) 118%
Cc1cc(C)c2ccc(C(=O)O)nc2c1O 112%
C/C(=N\NC(=O)c1ccccc1)c1ccccc1F 116%
Cc1cccc(C)c1Nc1ncnc(N)c1[N+](=O)[O-] 103%
O=C(O)CCS(=O)(=O)c1nc(-c2cccs2)cc(C(F)(F)F)n1 116%
CC(=O)Nc1ccc(-c2nc3cc(Cl)ccc3o2)cc1 108%
CC(C)Nc1ncnc2ccc(Br)cc12 112%
COCCCNc1nc(N)c([N+](=O)[O-])c(Nc2cc(OC)ccc2OC)n1 110%
CC(=O)NC(C)c1cc(Cl)c2cccnc2c1O (centres undefined) 99%
Cc1ccc(Nc2cc(=O)[nH]c(=O)[nH]2)cc1Cl 101%
O=C(O)c1ccccc1-c1ccccc1C(=O)Nc1ccc(-c2nc3cc(Cl)ccc3o2)cc1 116%
COc1cc(OC)cc(C(=O)Nc2ccc(-c3nc4ccccc4o3)cc2)c1 110%
Nc1cc(C(=O)O)c(N)c2c1C(=O)c1ccccc1C2=O 110%
Cn1c(=O)c2c(n3cnnc13)-c1ccccc1CC21CCCC1 112%
COCCCNc1nc(N)c([N+](=O)[O-])c(Nc2ccccc2OC)n1 110%
O=C(O)c1ccc(C=NNC(=O)c2cccc3ccccc23)cc1 103%
O=C(Nc1ccccc1)O/N=C1/CCCc2occc21 112%
O=C(Nc1ccccc1)O/N=C1\CCCCC1c1ccc([N+](=O)[O-])cc1[N+](=O)[O-] (centres undefined) 105%
CNc1cccc2c1C(=O)c1ccccc1C2=O 114%
CCCC(=O)Nn1cnc2c(c1=O)C1(CCCC1)Cc1ccccc1-2 105%
N#Cc1c(N)nc(N)nc1Nc1ccc(Br)cc1 110%
Cc1cccc(Nc2cc(=O)[nH]c(=O)[nH]2)c1 108%
COc1cccc2c(Cl)c(CCCl)c(C)nc12 101%
CNc1nc(N)c([N+](=O)[O-])c(Nc2ccccc2OC)n1 105%
CC1=CN2C(=N)/C(=C/c3ccc(C)o3)C(=O)N=C2S1 105%
CCN(CC)C(=O)Oc1ccnc2cc(Cl)ccc12 110%
CNc1nc(C)c([N+](=O)[O-])c(Nc2ccc(OC)cc2)n1 105%
NC(=O)COc1cccc2cccnc12 108%
CCN(CC)c1ncnc2ccc(Br)cc12 114%
CSc1nc(S(C)(=O)=O)nc2[nH]c(=O)[nH]c12 110%
